In all, about 340,000 compounds went through this assay and about 8,500 (2.5%) were called active.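 How the source made its calls: active means melting temperature shift of at least 10% of the positive control shift, at one fixed dose; inactive means the rest.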 The list comes from a sample in which actives are over-represented; it also holds similar structures and randomly drawn compounds.

This test has as its system Glutamate receptor ionotropic, NMDA 3A (GRIN3A) ligand-binding domain. Put plainly: NR3A LBD thermal stabilization by compounds – biophysical, differential scanning fluorimetry, uHTS, primary screen (AID 1259313). To be noted: at 25 µM, stronger effect = higher value. Background: Differential scanning fluorimetry follows unfolding on heating by fluorescence.
`CCN1C(=O)C(=Cc2c(C)n(CC(=O)NCC3CCCO3)c3ccccc23)C(=O)N(CC)C1=S` (stereo not given): the Tm shift relative to glycine control was 0.27% (inactive).
On to `Cc1cc(N2C(=O)C3CCCN3C2c2ccc(Cl)c(Cl)c2)no1` (stereo not given), for which the Tm shift relative to glycine control was 0.27% (inactive).
On to `COCCNC(=O)CN1C2CCC1CC(O)(c1cccnc1)C2` (stereo not given), for which the Tm shift relative to glycine control was 0.09% (inactive).
In the case of `CCCCCCCCCCCCn1ccc(=N)cc1` it was 20.8% (active).
As for `CN1CCN(C(=S)SCC(=O)Nc2ccc(Cl)cc2C(=O)c2ccccc2)CC1`, the Tm shift relative to glycine control was 3.94% (inactive).
For the compound `CCNc1nc2[nH]c(=O)c3c(c2s1)OC(N)=C(C#N)C3c1cccs1` (stereo not given), the Tm shift relative to glycine control is 1.75% (inactive).
For `O=C(COC(=O)c1ccccc1)Nc1ccc(Cl)cc1C(=O)c1ccccc1`, the Tm shift relative to glycine control was 12.2% (active).
Turning to `CC1=C(C(=O)Nc2ccccc2)S(=O)(=O)CCO1`, the Tm shift relative to glycine control was 0.53% (inactive).
As for `O=C(Nc1cccc2ccccc12)N1CCC2(CC1)OCCO2`, the figure is 0% (inactive); as for `CCN1C(=O)NC(=O)C2(CCCC2)C1=O`, 1.88% (inactive); as for `CC[N+]1(C)CCCC(OC(=O)C(O)(c2ccccc2)c2ccccc2)C1` (stereo not given), 1.89% (inactive).
As for `COc1cccc(N2C(=O)NC(=O)/C(=C\c3ccc([N+](=O)[O-])s3)C2=O)c1`, the figure is -7.7% (inactive); as for `O=C(CCNS(=O)(=O)c1ccccc1)Nc1ccc(Cl)cc1C(=O)c1ccccc1`, -5.82% (inactive); as for `COc1ccc(N2C(=O)/C(=C/c3ccco3)C(=O)NC2=S)cc1`, 10.6% (active).
Take `O=C1NC(=O)N(Cc2ccco2)C(=O)/C1=C\c1ccc(-c2ccc(F)cc2)o1`: the Tm shift relative to glycine control was 0.53% (inactive).

The values are drawn from PubChem BioAssay AID1259313 (Sanford-Burnham Center for Chemical Genomics, 2017).
